# Reference: PubChem BioAssay (NCATS)
# Several values for one entry are separate records, joined by “and”; a condition that tells them apart may be missing. Identical values can stand only once. Results filed as inconclusive are left out. A call without a number means that no potency is given here. Activity calls are given as the source filed them. Unless noted, calls come from the whole dose curve; as a rule, active = well fitted curve in the direction sought with a large enough effect; inconclusive = small, poorly fitted or top-dose-only effect, or another doubt; inactive = no such curve, though single readings can be large; an effect the other way counts as inactive or inconclusive.
# Tests used:
# [1] = target: T1, Hexokinase-4 (Homo sapiens) + Glucokinase regulatory protein (Homo sapiens) (UniProt P35557+Q14397); test: qHTS assay for inhibitors of recombinant human GCK-GKRP interaction: Diaphorase-coupled assay (AID 743205)
# T1 sequence (P35557 whole entry, looked up): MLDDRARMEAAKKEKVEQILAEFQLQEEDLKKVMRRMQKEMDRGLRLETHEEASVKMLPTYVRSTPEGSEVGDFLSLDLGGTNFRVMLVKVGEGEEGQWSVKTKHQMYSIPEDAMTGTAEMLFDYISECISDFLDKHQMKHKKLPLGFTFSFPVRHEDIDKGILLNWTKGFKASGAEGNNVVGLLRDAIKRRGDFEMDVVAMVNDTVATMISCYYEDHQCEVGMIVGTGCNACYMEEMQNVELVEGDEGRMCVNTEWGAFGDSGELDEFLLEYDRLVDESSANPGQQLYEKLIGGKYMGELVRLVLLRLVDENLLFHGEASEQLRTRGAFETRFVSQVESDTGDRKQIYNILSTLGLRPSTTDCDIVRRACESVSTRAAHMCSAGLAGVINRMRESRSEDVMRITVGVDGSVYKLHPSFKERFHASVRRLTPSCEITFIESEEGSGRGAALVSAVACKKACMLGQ
# T1 sequence (Q14397 whole entry, looked up): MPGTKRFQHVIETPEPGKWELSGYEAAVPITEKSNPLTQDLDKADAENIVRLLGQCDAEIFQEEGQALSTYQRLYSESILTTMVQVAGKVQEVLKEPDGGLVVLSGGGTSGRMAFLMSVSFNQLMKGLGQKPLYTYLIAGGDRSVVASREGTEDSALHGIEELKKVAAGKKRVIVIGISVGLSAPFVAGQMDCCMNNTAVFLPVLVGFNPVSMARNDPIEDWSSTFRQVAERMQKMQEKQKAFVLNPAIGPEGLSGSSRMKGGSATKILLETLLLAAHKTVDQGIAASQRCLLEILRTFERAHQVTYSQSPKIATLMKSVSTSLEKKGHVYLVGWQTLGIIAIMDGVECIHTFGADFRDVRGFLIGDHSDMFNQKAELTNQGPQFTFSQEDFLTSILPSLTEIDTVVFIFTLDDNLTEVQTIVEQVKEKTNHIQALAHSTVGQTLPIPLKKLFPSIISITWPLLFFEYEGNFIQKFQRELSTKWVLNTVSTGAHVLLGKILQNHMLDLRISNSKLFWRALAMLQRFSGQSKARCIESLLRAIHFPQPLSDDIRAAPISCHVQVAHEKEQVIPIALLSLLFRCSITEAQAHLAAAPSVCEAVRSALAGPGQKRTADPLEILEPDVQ
# Procedure, shortened: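 A kinetic fluorescence read (Ex 525/Em 590 nm, every minute for 30 minutes) tracked resorufin from a G6PDH-diaphorase coupled GCK reaction. It contained 10 nM GST-GCK, 10 nM FLAG-GKRP, 5 mM glucose, 0.4 mM ATP in Hepes pH 7.6. Normalized to with/without-enzyme DMSO controls.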
# [2] = target: T1, Hexokinase-4 (Homo sapiens) + Glucokinase regulatory protein (Homo sapiens); test: qHTS assay for inhibitors of recombinant human GCK-GKRP interaction: ADP-Glo assay (AID 743206); note: potency is the fitted concentration of half-maximal effect
# Procedure, shortened: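 GST-GCK and FLAG-GKRP (15 nM each in the dispensed mix, with 2 uM S6P) react with 0.4 mM ATP and 5 mM glucose (final) in Hepes pH 7.6 for 60 min at room temperature. ADP is measured by ADP-Glo luminescence.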
# [3] = target: T1, Hexokinase-4 (Homo sapiens) + Glucokinase regulatory protein (Homo sapiens); test: qHTS assay for inhibitors of recombinant human GCK-GKRP interaction: HTRF assay (AID 743207)
# Procedure, shortened: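 After 60 min equilibration at room temperature with anti-FLAG XL665 and anti-GST antibodies, FRET ratio (665/615 nm, excitation 320 nm) was read. Proteins: GST-GCK and FLAG-GKRP, each 5 nM, plus 2 uM S6P, pH 7.1 buffer; GCK-free wells define minimum signal.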
# [4] = qHTS Assay for Identifying Gametocytocidal Compounds (AID 743244);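 note: actives lower the fluorescent signal which means gametocytes are killed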; conditions: P. falciparum 3D7 stage III-V gametocytes, alamarBlue, 72 h; max response: stronger effect = lower value
# Procedure, shortened: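 A resazurin-based viability read-out was applied to mature P. falciparum gametocytes: 72 h compound treatment, then 24 h dye incubation, with falling fluorescence signalling gametocytocidal effect.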
# [5] = qHTS assay for measurement of the activity of small molecule inhibitors on Zika virus induced Caspase-3 activity in human iPSC derived neural progenitor cells (hNPCs) (AID 1224857); note: nearly all actives have a fitted effect of over 65% in size; note: potency is the fitted concentration of half-maximal effect
# Procedure, shortened: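 Quantitative HTS format: human iPSC neural progenitors, 1 h compound pretreatment, ZIKV 2 FFU/cell for 6 h at 37 C. Percent inhibition derived from luminescent caspase-3/7 signal between uninfected and infected controls.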
# [6] = qHTS for Activators of Parkin Expression: LOPAC Validation Assay (FLuc Reporter) (AID 720573)
# Procedure, shortened: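 FLuc signal from Parkin-promoter coincidence reporter neuronal cells, normalized to DMSO and positive control (100%). Cells (1,500/well) pre-incubated 24 h, then exposed to LOPAC compounds in 7-point dose response for 24 h at 37 C, 5% CO2.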
# [7] = qHTS profiling of the MIPE4 collection as inhibitors of Plasmodium falciparum (3D7) proliferation (AID 743344; call rule not given here); conditions: P. falciparum 3D7 in erythrocytes, SYBR Green DNA fluorescence, 72 h; at 28.5 µM (top of the series)
# Procedure, shortened: (§1)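 Erythrocytes infected with P. falciparum (0.3% parasitemia, 2.5% hematocrit) incubated with compounds 72 h at 37 C, 5% CO2. Lysis with saponin/Triton buffer containing SYBR Green I, overnight at room temperature in the dark; DNA fluorescence (485/535 nm) normalised to 0.29 uM artemisinin and DMSO.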
# [8] = qHTS profiling of the MIPE4 collection as inhibitors of Plasmodium falciparum (DD2) proliferation (AID 743345; call rule not given here); conditions: P. falciparum Dd2 in erythrocytes, SYBR Green DNA, 72 h; at 28.5 µM (top of the series)
# Procedure, shortened: as §1
# [9] = qHTS profiling of the MIPE4 collection as inhibitors of Plasmodium falciparum (DD2) proliferation (Rep 2) (AID 743346; call rule not given here); conditions: P. falciparum Dd2 in erythrocytes, SYBR Green DNA, 72 h; at 28.5 µM (top of the series)
# Procedure, shortened: as §1
# [10] = qHTS profiling of the MIPE4 collection as inhibitors of Plasmodium falciparum (HB3) proliferation (AID 743347; call rule not given here); conditions: P. falciparum HB3 in erythrocytes, SYBR Green DNA, 72 h; at 28.5 µM (top of the series)
# Procedure, shortened: as §1
# [11] = qHTS assay for small molecule agonists of the antioxidant response element (ARE) signaling pathway measured by Nrf2-dependant transcriptional activity (AID 720636; active = well fitted curve in the direction sought with a large enough effect in the repeat runs; an effect the other way counts as inactive or inconclusive)
# Procedure, shortened: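 ARE-luc HepG2 cells carrying an Nrf2-responsive luciferase reporter, in medium with 1% dialyzed FBS, exposed to compound for 16 hr at 37 C, 5% CO2. Luminescence read 30 min after ONE-Glo addition.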
# [12] = qHTS assay for small molecule agonists of the antioxidant response element (ARE) signaling pathway measured by Nrf2-dependant transcriptional activity - cell viability counter screen (AID 720653; active = well fitted curve in the direction sought with a large enough effect in the repeat runs; an effect the other way counts as inactive or inconclusive); conditions: ARE-bla HepG2 viability, CellTiter-Glo ATP luminescence, 16 h; max response: stronger effect = lower value
# Procedure, shortened: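 ARE-bla HepG2 cells (2,000/well) rested 5 hrs at 37C/5% CO2, then exposed to compounds in DMSO for 16 hrs. Viability was read in the same wells as intracellular ATP by luminescence, 30 min at room temperature after reagent addition.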
# [13] = qHTS assay for cell viability of HEK293 cells (AID 743288); conditions: ATP luminescence (CellTiter-Glo), 18 h; max response: stronger effect = lower value; note: nearly all actives have a fitted effect of over 50% in size
# Procedure, shortened: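 Total intracellular ATP, measured with a luciferase-coupled reagent, indicates the number of viable HEK293 cells. Exposure to test chemicals lasts 18 h at 37 C in 1,536-well format at 2,000 cells/well.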
# [14] = qHTS assay for cell viability of the p53RE-bla HCT-116 cell line (AID 743292); note: nearly all actives have a fitted effect of over 55% in size
# Procedure, shortened: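 CellSensor p53RE-bla HCT-116 cells (4,000/well) pre-incubated 5 h at 37 C, then exposed to compounds in DMSO for 16 h at 37 C. Viability read as ATP content by CellTiter-Glo luminescence after 30 min at room temperature.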
# [15] = qHTS assay for measurement of the activity of small molecule inhibitors on Zika virus induced Caspase-3 activity in human astrocytoma cells (AID 1224859)
# Procedure, shortened: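 Readout is luminescence from Caspase-Glo 3/7 added after a 6 h ZIKV infection (2 FFU/cell) of compound-pretreated (1 h) SNB-19 cells; data expressed as % inhibition versus uninfected and infected wells.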
# [16] = qHTS assay to identify small molecule inhibitors of chordoma cells - UCH-1 (AID 1259355); note: nearly all actives have a fitted effect of over 55% in size
# Procedure, shortened: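 Luminescent ATP read-out (CellTiter-Glo, 30min at room temperature) measured viability of UCH-1 cells exposed for 48hr to test drugs at 15 concentrations, co-dosed with a five-agent combination of auranofin, camptothecin, doxorubicin, rubitecan and topotecan.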
# [17] = qHTS assay to identify small molecule inhibitors of chordoma cells - UCH-2 (AID 1259356)
smiles,measurement,setting,value
N[C@@H](CC(=O)O)C(=O)O,outcome,[1],inactive
same,Potency,[2],inactive
same,Potency,[3],inactive
same,max response,[4],20.5% (inactive)
same,Potency,[5],inactive
COc1cc2c(CCNC(C)=O)c[nH]c2cc1Cl,Potency,[6],inactive
same,outcome,[1],inactive
same,Potency,[2],inactive
same,max response,[4],6.49% (inactive)
same,Potency,[5],inactive
O=C(O)c1cc([N+](=O)[O-])ccc1NCCCc1ccccc1,outcome,[1],inactive
same,Potency,[2],inactive
same,Potency,[3],inactive
same,max response,[4],5.5% (inactive)
same,Potency,[5],10 µM (active)
O=C(Nc1cccc(C(=O)Nc2ccc(S(=O)(=O)O)c3cc(S(=O)(=O)O)cc(S(=O)(=O)O)c23)c1)Nc1cccc(C(=O)Nc2ccc(S(=O)(=O)O)c3cc(S(=O)(=O)O)cc(S(=O)(=O)O)c23)c1,Potency,[6],inactive
same,Potency,[2],22.4 µM (active)
same,max response,[4],-0.217% (inactive)
same,"parasite growth, % of DMSO control",[7],84.7%
same,"parasite growth remaining, % of DMSO control (lower = more inhibition)",[8],91.3%
same,"parasite growth, % of control (lower = inhibition)",[9],111%
same,"growth, % of control",[10],83.4%
same,Potency,[5],inactive
CO/N=C(\C(=O)N[C@@H]1C(=O)N2C(C(=O)O)=C(COC(C)=O)CS[C@H]12)c1csc(N)n1 (stereo in doubt),max response,[4],12.7% (inactive)
same,Potency,[5],inactive
O=C1NC(=O)/C(=C/c2ccc(-c3ccc(F)cc3O)o2)S1,outcome,[1],inactive
same,Potency,[2],inactive
same,Potency,[3],inactive
same,max response,[4],-4.42% (inactive)
same,Potency,[5],10 µM (active)
O=C(O)c1ccccc1Nc1cccc(C(F)(F)F)c1,Potency,[11],inactive
same,max response,[12],0.398% (inactive)
same,max response,[13],-8.76% (inactive)
same,Potency,[14],inactive
same,Potency,[15],inactive
same,Potency,[16],inactive
same,Potency,[17],inactive
O=c1cc(-c2ccccc2)oc2ccccc12,max response,[12],-6.91% (inactive) and -11.5% (inactive)
same,max response,[4],7.39% (inactive)
same,max response,[13],-12.4% (inactive) and -11.5% (inactive)
same,Potency,[14],inactive
same,Potency,[5],35.5 µM (active)
O=Cc1ccc(O)c(O)c1O,Potency,[15],inactive
O=C(O)Cc1ccc2c(c1)C(=O)c1ccccc1CO2,Potency,[15],inactive
COC(=O)c1nc(Cl)c(Cl)nc1N,Potency,[15],inactive
c1ccc(CCNc2nc(-c3ccccc3)cs2)cc1,max response,[4],-4.46% (inactive)
same,Potency,[5],inactive
O=C(CS)Nc1ccccc1,Potency,[15],inactive
C=CCCCCCCCCC(=O)O,Potency,[11],inactive
same,max response,[12],1.06% (inactive)
same,max response,[4],8% (inactive)
same,max response,[13],-1.32% (inactive)
same,Potency,[14],inactive
same,Potency,[15],inactive
same,Potency,[16],inactive
same,Potency,[17],inactive
O=C(O)CC1CCCc2ccccc2C1O (centres undefined),outcome,[1],inactive
same,Potency,[2],inactive
same,Potency,[3],inactive
same,max response,[4],12.4% (inactive)
same,Potency,[5],inactive
N=C(N)N,max response,[4],-3.24% (inactive)
same,Potency,[5],inactive
CCCCC1C(=O)N(c2ccccc2)N(c2ccc(O)cc2)C1=O (centres undefined),Potency,[15],inactive
N#C/C(=C\c1ccc(-c2cc(Cl)ccc2Cl)o1)C(=O)Nc1cccc2ncccc12,Potency,[6],inactive
same,outcome,[1],inactive
same,Potency,[2],inactive
same,max response,[4],-7.88% (inactive)
same,Potency,[5],inactive
